# High-throughput results from PubChem.
# Pf growth 48h – inhibits P. falciparum growth in the first generation, 48 h; AID 504832; 5.9% of 310,000 active; P. falciparum luciferase growth in erythrocytes, 48 h; Potency, µM (titrated, usually from 28.7 µM), inactives show at the top dose activity change, negative = inhibition, usual class: inhibitors; note: potency is the fitted concentration of half-maximal effect; % is set by controls: 0 for no effect and ±100 for the full control effect
#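 Read-out is firefly luciferase luminescence from an integrated reporter in P. falciparum, so falling signal marks reduced parasite growth. Infected erythrocytes were at 2% hematocrit and 0.1% parasitemia (final) in Albumax-supplemented RPMI 1640.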
# Sm TGR block – blocks Schistosoma mansoni thioredoxin glutathione reductase. Potency, µM (highest dose often 114 µM), without a hit: at the top dose activity change, negative = inhibition, most hits filed as inhibitors. Q962Y6. purified TGR, DTNB reduction, TNB absorbance 405 nm. AID 485364. 3% of 360,000 active; note: potency is the fitted concentration of half-maximal effect; % is set by controls: 0 for no effect and ±100 for the full control effect; nearly all actives have a fitted effect of over 60% in size
#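 TGR 20 nM + NADPH 100 uM (dispensed conc.), cpd preinc 15 min RT; start with NADPH (500 uM addition) then DTNB (15 mM addition). Kinetic TNB absorbance, 405 nm filter. Four-parameter Hill fit across titration.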
# NS1 function inh – blocks influenza NS1 protein function. Potency, µM (highest dose often 46.1 µM), for the others: at the top dose activity, positive = more growth. 0.4% of 270,000 active; calls by dose curve; note: potency is the fitted concentration of half-maximal effect; actives are rising curves; nearly all actives have a fitted effect of over 50% in size
#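 A cell-based growth assay was used: compounds that relieve NS1-induced slow growth of budding yeast raise OD600. Assay medium was yeast nitrogen base with ammonium sulphate and -URA supplement, pH 6.0, with 2% galactose.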
# Shiga toxin inh – inhibitors of Shiga toxin in Vero cells; inhibition, % at 38.7 µM; AID 2315; 9.2% of 290,000 active; Vero cells, Shiga toxin protein synthesis inhibition reporter; in the data active = inhibition mostly above about 28%, no sharp cut-off; inactive = mostly below about 43%; note: 0% is about no effect
# Pf growth 96h – P. falciparum growth inhibition at 96 hour, primary screen for plastid delayed-death inhibitors. Potency, µM (top dose mostly 28.7 µM), without a hit: top-dose activity change, negative = inhibition, actives largely listed as inhibitors. P. falciparum luciferase reporter growth, 96 h. 6.9% of 320,000 active; note: potency is the fitted concentration of half-maximal effect; % is set by controls: 0 for no effect and ±100 for the full control effect
#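 Luminescence readout: decreased luciferase signal marks inhibited growth of reporter-expressing P. falciparum in infected red cells (2% hematocrit, 0.05% parasitemia final), exposed to compound two generations (96 h, 37 C, 5% CO2).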
# CHX counter – counter-screen hit for Shiga toxin inhibitors, cycloheximide; max response, %; cell reporter, cycloheximide protein synthesis inhibition counterscreen; 12% of 300,000 active; in the data active = max response mostly above about 13%, no sharp cut-off; inactive = mostly below about 14%; note: read at 38.3 µM for the half of the compounds with a filed dose; 0% is about no effect
# Flu NS1 inh – validation of influenza NS1 protein function inhibitors; shares compounds with NS1 function inh; influenza NS1 function cell assay, 15-point titration; activity change, negative = inhibition, % at 32.9 µM; 1,400 tested, under 10 active; calls by dose curve; note: 0% is about no effect
# Flu PR8 replic – reduces influenza A/PR/8/34 replication in MDCK cells. 30% of 95 active. AID 504647. MDCK infected influenza A/PR/8/34, virus titer TCID50; hits give low values. virus titer (log TCID50), log10 TCID50 at 5 µM. shares compounds with NS1 function inh; call rule not given here
# * = called active by the depositor; ? = inconclusive; nt = not tested or not shown; + = active, no number. An excerpt weighted towards active compounds, which were near 21% of everything screened. Unless noted, calls come from the whole dose curve; as a rule, active = well fitted curve in the direction sought with a large enough effect; inconclusive = small, poorly fitted or top-dose-only effect, or another doubt; inactive = no such curve, though single readings can be large; an effect the other way counts as inactive or inconclusive.
SMILES,Pf growth 48h,Sm TGR block,NS1 function inh,Shiga toxin inh,Pf growth 96h,CHX counter,Flu NS1 inh,others
CC(=O)c1ccc2c(c1)Nc1ccccc1S2,-6%,-1%,1%,24,nt,11,nt,
Cc1ccccc1C(=O)c1cccn1CC(=O)NCCCc1ccccc1,12%,-35%,-15%,-5,?,1,nt,
O=c1cc(O)c2sc(Nc3ccc(F)cc3)nc2[nH]1,?,-13%,13µM*,-15,113%,-2,1,
Cc1ccccc1C1C2=C(Nc3[nH]n(-c4ccccc4)c(=O)c31)c1ccccc1C2=O (centres undefined),?,-11%,11µM*,-4,?,-3,-22,
COc1ccc(C(=O)N/C(=C/c2cccc3ccccc23)C(=O)NCCc2c[nH]c3ccccc23)cc1OC,?,0%,11µM*,11,?,-5,?,
COc1ccc(NC(=O)COc2ccc(-c3ccccc3)cc2)cc1,-6%,1%,nt,nt,-15%,nt,nt,
CC/C(=N\NC(=O)c1ccc(CN(C)S(=O)(=O)c2ccc(C)cc2)cc1)c1ccc(OC(F)F)cc1,3%,2%,?,-7,0%,-2,14,
Cc1cccc(C(=O)Oc2ccccc2/C=N/NC(=O)c2ccc(NC(=O)C(C)(C)C)cc2)c1,?,7%,20µM*,-8,?,2,32,
O=C(c1cnn2c(C(F)(F)F)cc(-c3cccs3)nc12)N1CCN(C(c2ccccc2)c2ccccc2)CC1,0.93µM*,-13%,16µM*,-2,?,9,7,
Cn1nnnc1SCCCNCc1cccc(OCc2ccc(F)cc2)c1,nt,-4%,nt,nt,nt,nt,nt,
C/C=C(/C)C(=O)O[C@H]1C(C)=C2C([C@@H]1OC(=O)CCCCCCC)[C@@](C)(OC(C)=O)C[C@@H](OC(=O)CCC)[C@@]1(O)[C@H]2OC(=O)[C@@]1(C)O (some centres undefined),nt,nt,8.9µM*,nt,nt,nt,36,
CCOC(=O)COc1c(OC)cc(Cl)cc1C1Nc2ccccc2C(=O)N1c1ccc(F)cc1 (centres undefined),-3%,17%,13µM*,17,-12%,16,-24,
Cn1cnnc1SCC(=O)N1N=C2/C(=C/c3ccco3)CCCC2C1c1ccco1 (centres undefined),?,45µM*,3.5µM*,6,10µM*,10,2,
Cc1ccc(S(=O)(=O)Nc2ccccc2C(=O)OC(C)C(=O)Nc2ccc3ccccc3c2)cc1[N+](=O)[O-] (centres undefined),-10%,1%,4.5µM*,12,?,2,-10,
COc1cc(C=O)ccc1OCCCOc1ccc([N+](=O)[O-])cc1,1%,9%,26%,10,2%,-2,nt,
COc1ccc(N2CCN(C3(c4ccccc4)C(=O)c4ccccc4C3=O)CC2)cc1,nt,10%,nt,nt,nt,nt,nt,
Cc1nn(C)cc1/C=N\NC(=O)c1csc2c1CCCC2,-11%,-1%,?,65*,0%,65*,2,
CCOc1ccc2nc(SCC(=O)c3ccc(Cl)s3)sc2c1,nt,3%,1%,-2,-12%,0,nt,
CCN(CC)c1ccc(NC(=O)CSc2nnc3nc(C)cc(C)n23)cc1,?,-13%,?,44,?,4,-22,
CCOC(=O)Nc1cc(C)ccc1OC,-20%,2%,-5%,-2,-3%,-2,nt,
CN1CCN(CCCCC(=O)c2ccccc2)CC1,12%,0%,-4%,24,206%,-1,nt,
Cc1ccc(/C=N/NC(=O)c2cccc(S(=O)(=O)Nc3ccccc3Cl)c2)s1,4%,2%,?,5,1%,5,nt,
CCc1[nH]c(=S)c(C#N)c(-c2ccccc2)c1C(=O)OC,13%,-4%,10µM*,19,12%,3,9,
CCOc1ccc(C(C#N)N2CCOCC2)cc1OC (centres undefined),3%,4%,16µM*,-19,41%,27,?,
COCC(=O)Nc1ccc2nc3n(c(=O)c2c1)CCCCC3,16%,3%,?,13,-10%,12*,-5,
SMILES,Pf growth 48h,Sm TGR block,NS1 function inh,Shiga toxin inh,Pf growth 96h,CHX counter,Flu NS1 inh,others
CCc1ccc(NC(=O)CNC(=O)c2cn(-c3ccccc3OC)c(=O)c3ccccc23)cc1,nt,10%,11µM*,15,?,49,30,Flu PR8 replic=8.5
Cc1[nH]n(-c2ncc(-c3ccccc3)s2)c(=O)c1C(c1ccc(Br)cc1)C(C#N)C#N (centres undefined),7%,?,4.5µM*,41,4%,14,-21,
CCc1cc(=O)oc2cc(C)cc(OCC(=O)N[C@@H](CSCc3ccccc3)C(=O)O)c12,?,5%,10µM*,19,-15%,-2,25,Flu PR8 replic=7.3*
O=C1c2cccc3c(N4CCOCC4)c([N+](=O)[O-])cc(c23)C(=O)N1c1cccc2ccccc12,?,-1%,?,1,10µM*,-4,-2,
Cc1ccc(/C=N/NC(=O)Cc2cccn2C)s1,90%,-23%,2.8µM*,58*,-25%,49*,11,
COc1ccc(CN(C)C(=O)C2CCN(C(=O)Nc3ccccc3)CC2)cc1,?,-1%,nt,nt,?,nt,nt,
Cc1ccc(-c2nnc(SCc3nc4ccccc4[nH]3)n2Cc2ccco2)cc1,?,-15%,15%,-10,?,5,nt,
COCCn1c(=NC(=O)c2cc(-c3cccs3)nc3ccccc23)sc2cc(S(N)(=O)=O)ccc21,2%,4%,11µM*,-1,-16%,1,26,
COc1ccc(CC(=O)NNC(=O)c2ccc(NC(C)=O)cc2)cc1,13%,nt,5%,-3,19%,-4,nt,
Cc1cccc(C)c1-n1c(C)cc(/C=N\Nc2ccc([N+](=O)[O-])cn2)c1C,nt,-34%,13µM*,67*,-51%,28*,-35,
Cc1nc(C)c(-c2nnc(-c3ccc(C(C)(C)C)cc3)o2)cc1C(=O)NN,?,-11%,10µM*,-5,5%,0,29,
CC(C)(C)C(=O)Nc1ccc(C(=O)N/N=C/c2ccccc2OC(=O)c2ccc(Cl)cc2)cc1,?,-7%,10µM*,14,?,3,21,
COc1ccc(C2=NN(C(=O)c3ccc(Cl)c([N+](=O)[O-])c3)C(c3ccccc3)C2)cc1 (centres undefined),-14%,0%,29%,-11,-8%,-4,nt,
